Data from PubChem BioAssay.
Several values for one entry are separate records, joined by “and”; a condition that tells them apart may be missing. Equal values may be shown once. Activity calls are given as the source filed them. Cut-off read from the data, not from the text of the source, unless noted: active = inhibition above about 80%; inactive = the rest.

How the values were obtained:
[1] = biological target: NAD(+) hydrolase SARM1 (Homo sapiens) (UniProt Q6SZW1); assay: SARM1 TIR NADase inhibitors, cell lysate, NAD-Glo luminescence (AID 1508614;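 active = compound whose remaining NAD level is above about 45 nM, limit read from the data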;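 note: higher remaining NAD means stronger inhibition of SARM1 NADase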); conditions: SAM-TIR HEK293T lysate NADase, at 1 µM, stronger effect = higher value
Chain of NAD(+) hydrolase SARM1 (Homo sapiens) (Q6SZW1 whole entry, looked up, the tested form may be a part): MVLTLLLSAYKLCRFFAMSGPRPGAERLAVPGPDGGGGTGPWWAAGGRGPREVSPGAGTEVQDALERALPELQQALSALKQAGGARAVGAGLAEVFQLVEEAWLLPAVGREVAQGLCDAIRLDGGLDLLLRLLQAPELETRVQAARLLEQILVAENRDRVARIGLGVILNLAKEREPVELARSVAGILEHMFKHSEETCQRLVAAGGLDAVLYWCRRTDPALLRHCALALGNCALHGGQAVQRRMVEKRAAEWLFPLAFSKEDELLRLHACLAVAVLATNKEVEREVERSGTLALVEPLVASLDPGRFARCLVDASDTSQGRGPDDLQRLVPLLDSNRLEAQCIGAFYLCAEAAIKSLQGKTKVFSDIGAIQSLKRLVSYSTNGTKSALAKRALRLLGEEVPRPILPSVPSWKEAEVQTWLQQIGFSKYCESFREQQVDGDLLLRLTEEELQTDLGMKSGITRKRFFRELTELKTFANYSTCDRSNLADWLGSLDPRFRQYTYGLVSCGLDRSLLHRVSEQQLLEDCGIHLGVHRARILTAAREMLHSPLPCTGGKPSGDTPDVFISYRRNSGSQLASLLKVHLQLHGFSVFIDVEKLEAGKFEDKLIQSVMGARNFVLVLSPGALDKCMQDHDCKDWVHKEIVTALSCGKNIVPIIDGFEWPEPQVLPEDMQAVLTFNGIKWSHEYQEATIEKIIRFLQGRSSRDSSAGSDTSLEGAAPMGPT

[2] = biological target: Mitogen-activated protein kinase 7 (Homo sapiens) (UniProt Q13164); assay: ERK5 transactivation activators in reporter cells, primary screen, cell-based, HTS (AID 1508626;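 active = luciferase signal above three times the same-plate solvent-only control wells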;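 note: luciferase driven by Gal4-ERK5 fusion binding five Gal4 sites before minimal TATA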); conditions: HeLa Gal4-ERK5 transactivation, 18 h, at 5 µM, stronger effect = higher value
Chain of Mitogen-activated protein kinase 7 (Homo sapiens) (Q13164 whole entry, looked up, the tested form may be a part): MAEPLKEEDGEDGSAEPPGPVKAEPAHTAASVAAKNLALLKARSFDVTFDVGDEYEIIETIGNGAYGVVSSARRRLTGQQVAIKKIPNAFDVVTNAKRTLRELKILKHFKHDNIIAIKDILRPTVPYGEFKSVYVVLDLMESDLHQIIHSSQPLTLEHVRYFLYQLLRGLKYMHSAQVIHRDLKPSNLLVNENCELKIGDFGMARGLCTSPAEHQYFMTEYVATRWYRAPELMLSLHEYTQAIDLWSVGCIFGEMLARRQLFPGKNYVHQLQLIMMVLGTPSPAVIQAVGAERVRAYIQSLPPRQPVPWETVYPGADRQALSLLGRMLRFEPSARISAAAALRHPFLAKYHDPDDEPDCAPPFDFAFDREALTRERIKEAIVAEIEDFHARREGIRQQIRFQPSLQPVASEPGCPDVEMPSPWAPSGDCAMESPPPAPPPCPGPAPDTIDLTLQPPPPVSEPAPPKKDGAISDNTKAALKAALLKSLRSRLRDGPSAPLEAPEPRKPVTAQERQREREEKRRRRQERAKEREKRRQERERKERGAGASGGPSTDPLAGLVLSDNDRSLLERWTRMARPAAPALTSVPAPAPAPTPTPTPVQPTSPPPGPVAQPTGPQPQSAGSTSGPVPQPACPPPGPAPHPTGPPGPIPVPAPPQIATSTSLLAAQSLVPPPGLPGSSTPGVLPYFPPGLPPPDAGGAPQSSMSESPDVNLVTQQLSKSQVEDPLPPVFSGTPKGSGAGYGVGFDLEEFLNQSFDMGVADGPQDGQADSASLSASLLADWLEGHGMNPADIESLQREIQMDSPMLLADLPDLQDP

[3] = LFS_MB_1R medulloblastoma cell growth inhibition, synergistic combos for chromothripsis tumors, cisplatin or BGB combos (AID 1671452); conditions: LFS_MB_1R medulloblastoma cells, stronger effect = higher value;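 note: cells exposed for 96 hours before readout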
[4] = CRL2098 osteosarcoma cell growth inhibition, synergistic combos for chromothripsis tumors, BGB or cisplatin IC20 combos (AID 1671454); conditions: CRL2098 osteosarcoma cells, drug combinations, stronger effect = higher value;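 note: cells exposed for 96 h before readout; 0% = vehicle DMSO and 100% = killing by high DMSO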
[5] = HD-MB03 medulloblastoma cell growth inhibition, synergistic combos for chromothripsis tumors, BGB or cisplatin IC20 combos (AID 1671455; in the data active = inhibition above about 83%;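 note: 0% = vehicle DMSO and 100% = high DMSO as cytotoxic control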); conditions: HD-MB03 medulloblastoma cells, stronger effect = higher value
[6] = UWB1.289 ovarian carcinoma cell growth inhibition, synergistic combos for chromothripsis tumors, BGB or cisplatin combos (AID 1671456); conditions: UWB1.289 ovarian carcinoma cells, stronger effect = higher value;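 note: cells exposed to compound for four days; 0% = vehicle DMSO and 100% = killing by high DMSO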
[7] = LFS_MB_2R medulloblastoma cell growth inhibition, synergistic combos for chromothripsis tumors, cisplatin combos (AID 1671457); conditions: LFS_MB_2R medulloblastoma cells, stronger effect = higher value;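 note: cells exposed to compound for four days before readout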
[8] = UWB1.289_BRCA1 ovarian cancer growth, cell-based, BGB or cisplatin combinations (AID 1671459); conditions: UWB1.289 BRCA1 ovarian carcinoma, drug combinations, stronger effect = higher value
[9] = human astrocyte viability loss, single and combined drugs, cytotoxicity control for chromothriptic childhood tumor combination screen, cell-based, BGB or cisplatin IC20 combos (AID 1671460); conditions: Human astrocytes, drug combinations, stronger effect = higher value;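 note: cells exposed to compounds for 96 hours before viability readout; 0% = vehicle and 100% = killing control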
[10] = growth inhibition of CRL1545 osteosarcoma cells, cell-based, cisplatin and BGB IC20 combos (AID 1671464); conditions: stronger effect = higher value;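 note: cells exposed to compound for 96 hours before readout; 0% = vehicle DMSO and 100% = high DMSO killing control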
[11] = liver-stage malaria parasite growth inhibition, primary screen, cell-based, HepG2, luciferase luminescence, HepG2 viability (AID 624349; in the data active = parasite load remaining mostly below about 12%, no sharp cut-off; inactive = mostly above about 10%;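 note: 100% = mean of DMSO negative control wells on the same plate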); conditions: P. berghei liver stage in HepG2, luciferase luminescence, concentration not given here; parasite load remaining: stronger effect = lower value; viability: measured here: HepG2 viability without parasites
[12] = kinase inhibitors against Plasmodium liver-stage infection, cell-based, known kinase inhibitor set, luminescence, hepatoma host viability (AID 624392; call rule not given here;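 note: infected cells incubated roughly two days before readout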); conditions: Plasmodium liver stage in hepatoma cells, luciferase luminescence, concentration not given here; liver cell % of control: measured here: host liver cell viability; parasite % of control: stronger effect = lower value
[13] = viability rescue of complex I mutant cybrids, primary screen, cell-based, galactose medium, ATP luminescence (AID 1645843;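 active = z-score of at least 1.8 in each of two replicates, scored against plate mean and spread of sample wells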;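 note: positive z means more ATP and so rescue of galactose-driven cybrid death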); conditions: complex I mutant cybrid cells, 72 h, stronger effect = higher value
[14] = measured here: combination with BGB IC40, at 0.05 µM
[15] = measured here: combination with cisplatin, at 0.5 µM
[16] = measured here: combination with cisplatin, at 5 µM
[17] = measured here: combination with BGB at IC20, at 0.5 µM
[18] = measured here: combination with cisplatin at IC20, at 0.5 µM
[19] = measured here: combo with BGB at IC20, at 0.5 µM
[20] = measured here: combo with cisplatin at IC20, at 0.5 µM
[21] = measured here: inhibition with BGB combination, at 0.05 µM
[22] = measured here: inhibition with cisplatin combination, at 0.05 µM
[23] = BGB combination, concentration series, at 5 µM
[24] = cisplatin combination, concentration series, at 5 µM
[25] = measured here: combo with BGB IC20, at 0.5 µM
[26] = measured here: combo with cisplatin IC20, at 0.5 µM
[27] = measured here: with BGB IC20 combination, at 0.5 µM
[28] = measured here: with cisplatin IC20 combination, at 0.5 µM

CC1(C)O[C@@H]2C[C@H]3[C@@H]4CCC5=CC(=O)C=C[C@]5(C)[C@H]4[C@@H](O)C[C@]3(C)[C@]2(C(=O)CO)O1
remaining NAD [1]: 10 nM (inactive) | luciferase signal [2]: 172 AU (inactive)

CN(C)Cc1c(C(=O)NCCOc2ccc(C(=O)NO)cc2)oc2ccccc12
inhibition ([3]; at 0.5 µM): 45.6% (inactive) | inhibition [3, 14]: -17% | inhibition [3, 15]: 62.1% | inhibition [3, 16]: 98.2% | inhibition ([4]; at 0.5 µM): 25.5% (inactive) | inhibition [4, 17]: 32.6% | inhibition [4, 18]: 21.9% | inhibition ([5]; at 0.5 µM): 99.3% (active) | inhibition [5, 19]: 99.1% | inhibition [5, 20]: 99.5% | inhibition ([6]; at 0.5 µM): 49.7% (inactive) | inhibition [6, 21]: 11.1% | inhibition [6, 22]: 27.1% | inhibition ([7]; at 0.5 µM): 51.5% (inactive) | inhibition [7, 15]: 71.4% | inhibition [7, 16]: 106% | inhibition [8, 23]: 111% | inhibition ([8]; at 0.5 µM): 59.3% (inactive) | inhibition [8, 24]: 125% | inhibition ([9]; at 0.5 µM): 49.9% (inactive) | inhibition [9, 25]: 45% | inhibition [9, 26]: 44% | inhibition ([10]; at 0.5 µM): 80.7% (active) | inhibition [10, 27]: 78.9% | inhibition [10, 28]: 81.1% | inhibition ([10]; single agent, at 0.05 µM): 38.5% | inhibition ([10]; single agent, at 5 µM): 96.4%

Cc1ccc([N+](=O)[O-])cc1S(=O)(=O)N(C)/N=C/c1cnc2ccc(Br)cn12
parasite load remaining [11]: 40.5% (inactive) | viability [11]: 60.2% | inhibition ([3]; at 0.5 µM): 82.3% (active) | inhibition [3, 14]: -47.5% | inhibition [3, 15]: 77.8% | inhibition [3, 16]: 97.4% | inhibition ([4]; at 0.5 µM): 89.7% (active) | inhibition [4, 17]: 91.5% | inhibition [4, 18]: 95.8% | inhibition ([5]; at 0.5 µM): 84.2% (active) | inhibition [5, 19]: 85% | inhibition [5, 20]: 81.5% | inhibition ([6]; at 0.5 µM): 63.4% (inactive) | inhibition [6, 21]: -17.5% | inhibition [6, 22]: -14.7% | inhibition ([7]; at 0.5 µM): 63.9% (inactive) | inhibition [7, 15]: 63.1% | inhibition [7, 16]: 90.7% | inhibition [8, 23]: 89.2% | inhibition ([8]; at 0.5 µM): 73.9% (inactive) | inhibition [8, 24]: 92.4% | inhibition ([9]; at 0.5 µM): 83.2% (active) | inhibition [9, 25]: 77.8% | inhibition [9, 26]: 81.3% | inhibition ([10]; at 0.5 µM): 96.9% (active) | inhibition [10, 27]: 98.1% | inhibition [10, 28]: 96.2% | inhibition ([10]; single agent, at 0.05 µM): -27.4% | inhibition ([10]; single agent, at 5 µM): 99.9%

O=C(NCCCNc1nc(Nc2cccc(NC(=O)N3CCCC3)c2)ncc1I)c1cccs1
liver cell % of control [12]: 74.4% and 44.5% and 88.3% | parasite % of control [12]: 0.4% (inactive) and 0.22% (inactive) and 6.81% (inactive)

C=C(c1ccc(C(=O)O)cc1)c1cc2c(cc1C)C(C)(C)CCC2(C)C
parasite load remaining [11]: 34.5% (inactive) | viability [11]: 146% | z-score [13]: 0.715 (inactive)

CO[C@H]1/C=C/O[C@@]2(C)Oc3c(C)c(O)c4c(O)c(c5c(nc6cc(C)ccn65)c4c3C2=O)NC(=O)/C(C)=C\C=C\[C@H](C)[C@H](O)[C@@H](C)[C@@H](O)[C@@H](C)[C@H](OC(C)=O)[C@@H]1C
remaining NAD [1]: 10 nM (inactive) | luciferase signal [2]: 32 AU (inactive)

CN1CCc2c(c3ccccc3n2Cc2ccc(C(=O)NO)cc2)C1
inhibition ([3]; at 0.5 µM): -13.1% (inactive) | inhibition [3, 14]: -12% and -15.8% | inhibition [3, 15]: -23.4% and -23.9% | inhibition [3, 16]: -0.081% and -53.5% | inhibition ([4]; at 0.5 µM): 21.5% (inactive) and -46.3% (inactive) | inhibition [4, 17]: -14.9% and -43.1% | inhibition [4, 18]: 34.9% and -68.1% | inhibition ([5]; at 0.5 µM): -1.98% (inactive) and 0.91% (inactive) | inhibition [5, 19]: -6.31% and -10.4% | inhibition [5, 20]: 1.42% and 11.7% | inhibition ([6]; at 0.5 µM): 1.69% (inactive) and 0.65% (inactive) | inhibition [6, 21]: -1.11% and -13.8% | inhibition [6, 22]: 3.47% and 1.13% | inhibition ([7]; at 0.5 µM): -14.9% (inactive) and -18.4% (inactive) | inhibition [7, 15]: -17.1% and -16.5% | inhibition [7, 16]: -17.1% and 0.035% | inhibition [8, 23]: 19.3% and 22.8% | inhibition ([8]; at 0.5 µM): -0.05% (inactive) and 2.69% (inactive) | inhibition [8, 24]: 23.3% and 11.9% | inhibition ([9]; at 0.5 µM): -0.01% (inactive) and -0.33% (inactive) | inhibition [9, 25]: 5.22% and 4.02% | inhibition [9, 26]: -7.05% and -4.68% | inhibition ([10]; at 0.5 µM): 17% (inactive) and -23.2% (inactive) | inhibition [10, 27]: -9.72% and -7.89% | inhibition [10, 28]: 29.2% and -33% | inhibition ([10]; single agent, at 0.05 µM): -10.6% and -2.77% | inhibition ([10]; single agent, at 5 µM): 6.01% and -28.9%
